This note sets out measurements from PubChem BioAssay.

The source made the active and inactive calls. Unless noted, how the calls were made is not given here.

The nature of test [1]: HepG2 liver cancer cell viability effects, profiling panel, resazurin fluorescence, 24 h, PK04 Diversity Set (AID 1172). Conditions: higher = more signal. In general terms: Resazurin is reduced to fluorescent resorufin, in cell work by metabolically active cells.
Test [2] in a line: basal S. cerevisiae growth modulation, no modifier, primary screen, OD600, strain BY4716, 24 h, basal condition (AID 1173). Conditions: OD600, 24 h, higher = more signal, called active from +8 up or from −8 down.
Test [3] can be described thus: MM1S myeloma cell viability, profiling panel, resazurin fluorescence, basal, 24 h, PK04 Diversity Set (AID 1174).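 Further: MM1S multiple myeloma cell line.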 The note with it: higher = more signal, called active from +8 up or from −8 down.
The target of test [4] is Dihydroorotate dehydrogenase (quinone), mitochondrial (Plasmodium falciparum (isolate 3D7)) (UniProt Q08210). As to the kind of experiment: PfDHODH enzyme inhibitors, primary screen, biochemical, C-terminal His tag, absorbance 600 nm (AID 1175).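 Further: recombinant parasite enzyme with a five histidine tag at its C terminus.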 Conditions: DCIP absorbance 600 nm, higher = more signal, called active from +8 up or from −8 down.
Dihydroorotate dehydrogenase (quinone), mitochondrial (Plasmodium falciparum (isolate 3D7)), sequence (Q08210 whole entry, looked up): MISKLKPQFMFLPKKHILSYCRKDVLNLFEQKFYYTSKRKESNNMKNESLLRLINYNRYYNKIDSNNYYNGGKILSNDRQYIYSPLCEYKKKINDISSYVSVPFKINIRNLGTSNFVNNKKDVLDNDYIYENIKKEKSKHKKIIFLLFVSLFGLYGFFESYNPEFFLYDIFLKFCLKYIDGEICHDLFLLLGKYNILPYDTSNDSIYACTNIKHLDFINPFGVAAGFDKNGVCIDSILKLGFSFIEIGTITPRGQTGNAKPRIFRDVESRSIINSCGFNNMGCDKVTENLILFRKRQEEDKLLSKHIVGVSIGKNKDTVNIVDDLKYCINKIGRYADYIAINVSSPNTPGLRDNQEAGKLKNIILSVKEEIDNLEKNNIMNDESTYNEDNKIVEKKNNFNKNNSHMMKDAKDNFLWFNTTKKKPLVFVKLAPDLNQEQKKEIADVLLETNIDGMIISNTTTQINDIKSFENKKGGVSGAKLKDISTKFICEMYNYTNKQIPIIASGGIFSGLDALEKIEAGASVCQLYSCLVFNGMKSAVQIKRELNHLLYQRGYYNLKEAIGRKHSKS
Test [5] in a line: P. aeruginosa biofilm formation inhibitors, primary screen, strain PAO1, LB-PBS medium, absorbance 600 nm (AID 1176). The note with it: P. aeruginosa PAO1 growth/biofilm, A600, 12 h; higher = more signal.
The nature of test [6]: S. cerevisiae RM11-1a growth modifiers, primary screen, strain RM11-1a, OD600, basal, 24 h (AID 1177).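 Further: cultures grown under basal conditions with no added stressor.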 The note with it: OD600, 24 h, higher = more signal, called active from +8 up or from −8 down.
A short description of test [7]: E. coli acrAB mutant growth effects, primary screen, E. coli filamentation inducers, strain DRC39, OD650, 24 h (AID 1178).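 Further: growth measured as culture turbidity by optical density at 650 nm.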 The note with it: higher = more signal, called active from +8 up or from −8 down.
Test [8] in a line: E. coli acrAB mutant growth effects, primary screen, E. coli filamentation inducers, strain DRC39, OD650, 48 h (AID 1179).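 Further: screen aims at cell division blockers that make cells filament.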 Conditions: E. coli DRC39 delta-acrAB growth, higher = more signal, called active from +8 up or from −8 down.
The nature of test [9]: RPMI8226 myeloma cell viability, profiling panel, resazurin fluorescence, basal, 24 h, PK04 Diversity Set (AID 1180).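 Further: RPMI8826 multiple myeloma cell line at 5000 cells per well.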 The note with it: higher = more signal.
Test [10] deals with E3 ubiquitin-protein ligase XIAP (Homo sapiens) (UniProt P98170). As to the kind of experiment: XIAP binders, primary screen, biophysical, small-molecule microarray, fluorescence 635 nm (AID 1181).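 Further: score merges 667 nm emission and signal to noise over triplicate slides.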 The note with it: small-molecule microarray binding, higher = more signal.
E3 ubiquitin-protein ligase XIAP (Homo sapiens), sequence (P98170 whole entry, looked up): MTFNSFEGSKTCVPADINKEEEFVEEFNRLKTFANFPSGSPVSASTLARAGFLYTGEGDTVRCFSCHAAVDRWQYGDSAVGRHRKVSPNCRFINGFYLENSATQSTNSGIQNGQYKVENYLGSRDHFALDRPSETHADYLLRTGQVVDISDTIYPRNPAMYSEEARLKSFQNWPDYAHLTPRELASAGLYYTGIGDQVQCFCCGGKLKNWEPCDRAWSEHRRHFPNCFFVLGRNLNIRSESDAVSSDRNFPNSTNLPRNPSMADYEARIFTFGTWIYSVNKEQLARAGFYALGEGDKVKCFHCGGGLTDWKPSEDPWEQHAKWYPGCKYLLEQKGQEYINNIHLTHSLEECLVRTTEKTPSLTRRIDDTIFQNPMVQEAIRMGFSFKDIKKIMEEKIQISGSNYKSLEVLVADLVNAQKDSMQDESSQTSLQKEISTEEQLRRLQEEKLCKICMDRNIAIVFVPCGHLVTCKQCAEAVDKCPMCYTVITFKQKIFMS
Test [11] deals with XIP peptide (Xip251-270) binding. Put plainly: small-molecule binders of XIP peptide, primary screen, biochemical, small-molecule microarray, fluorescence 635/667 nm, 0.1 µg/mL protein (AID 1182). The note with it: fluorescent protein binding, 635 nm, higher = more signal, called active from +8 up or from −8 down.
A further test concerns XIP peptide (Xip251-270). Put plainly: small-molecule binders of XIP peptide, primary screen, biochemical, small-molecule microarray, fluorescence 635/667 nm, 0.5 µg/mL protein (AID 1183). The note with it: small-molecule microarray binding, fluorescence 635 nm; higher = more signal.
Test [12] in a line: Plasmodium falciparum growth inhibition, primary screen, strain 3D7, DAPI fluorescence, 100 nL (AID 1184).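 Further: parasites grown inside human red blood cells in medium with human serum.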 The note with it: P. falciparum 3D7 growth, 3 d, higher = more signal.
For test [13], the target named is Homeobox protein Hox-A13 (Mus musculus) (UniProt Q62424). As to the kind of experiment: inhibitors of HoxA13-DNA binding, primary screen, biochemical, fluorescence polarization, labeled oligonucleotide (AID 1185). The note with it: 15 min, higher = more signal, called active from +8 up or from −8 down. For orientation: Polarisation of emitted light reports the rotation of a fluorescent probe.
Homeobox protein Hox-A13 (Mus musculus), sequence (Q62424 whole entry, looked up): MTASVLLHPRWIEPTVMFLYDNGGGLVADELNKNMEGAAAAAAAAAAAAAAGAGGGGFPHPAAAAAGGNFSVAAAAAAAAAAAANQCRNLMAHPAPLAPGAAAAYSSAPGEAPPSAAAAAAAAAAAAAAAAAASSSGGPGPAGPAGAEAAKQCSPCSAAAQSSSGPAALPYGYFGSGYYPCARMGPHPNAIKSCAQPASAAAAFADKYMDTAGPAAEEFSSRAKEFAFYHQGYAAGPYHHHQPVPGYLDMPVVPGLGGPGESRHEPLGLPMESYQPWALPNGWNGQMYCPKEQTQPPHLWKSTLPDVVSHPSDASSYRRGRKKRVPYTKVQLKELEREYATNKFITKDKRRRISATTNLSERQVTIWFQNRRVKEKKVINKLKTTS

A short description of test [14]: inhibitors of hydroxyurea-induced Chk1 phosphorylation, primary screen, imaging, HeLa, phospho-Chk1 antibody, percent positive cells (AID 1186). The note with it: hydroxyurea-induced phospho-Chk1 immunofluorescence imaging, higher = more signal.
Test [15] can be described thus: inhibitors of hydroxyurea-induced Chk1 phosphorylation, primary screen, imaging, HeLa, phospho-Chk1 nuclear intensity (AID 1187). The note with it: hydroxyurea-induced phospho-Chk1 immunofluorescence imaging, higher = more signal.

As to `CC(C)c1ccc(NN2C(C(O)c3ccc(C#N)cc3)C=CC3C(=O)N(c4ccccc4)C(=O)C32)cc1` (centres undefined), the z-score is -2 in [1]; -1.67 (inactive) in [2]; -1.26 (inactive) in test [3]; 1.94 (inactive) in [5]; 1.15 (inactive) in test [6]; -0.526 (inactive) in test [7]. The z-score is -0.926 (inactive) in test [8]; -1.48 in [9]; 0.109 in test [12]; -2.79 (inactive) in test [13]; 0.879 (inactive) in [14]; 0.815 (inactive) in test [15]. Also, the composite z-score is -0.0438 (inactive) in test [4], -0.152 in [10], 0.105 (inactive) in test [11] and 0.752 in the test on XIP peptide (Xip251-270).
As to `CS(=O)(=O)CCOC(=O)C1=CC(c2ccc(CO)cc2)=CC(C2CC2)N(Cc2sc3ccccc3c2Cl)C=C1C(=O)OCCS(C)(=O)=O` (centres undefined), the z-score in test [1] was 0.315; in [2], -5.45 (inactive); in test [3], -2.63 (inactive); in [5], -0.563 (inactive); in test [6] it was 0.272 (inactive); in test [7], -3.53 (inactive). In addition, the z-score was -2.01 (inactive) in test [8]; -1.85 in test [9]; -3.02 in [12]; 0.0711 (inactive) in test [13]; -0.27 (inactive) in test [14]; 0.137 (inactive) in [15]. Also, the composite z-score in [4] is -1.26 (inactive); in test [10], 0.0049; in test [11] it was 0.766 (inactive); in the test on XIP peptide (Xip251-270), 0.492.
In the case of `CCOC(=O)C[C@H]1[C@H](OC(=O)c2ccc(C(=O)c3ccccc3)cc2)[C@@H](NC(=O)c2ccc3ccccc3n2)c2cc(OCCCO)ccc2N1C(=O)Cc1ccc(OC)cc1`, the z-score was -0.0031 in test [1]; 1.03 (inactive) in test [2]; 0.0487 (inactive) in test [3]; -0.75 (inactive) in [5]; 0.0192 (inactive) in [6]; -2.25 (inactive) in [7]. Further, the z-score in test [8] is -2.31 (inactive); in test [9] it was 0.131; in test [12], -2.69; in [13], -0.833 (inactive); in test [14] it was -0.824 (inactive); in test [15] it was -0.835 (inactive). For the same molecule, the composite z-score was -0.0608 (inactive) in [4], -0.0961 in test [10], -0.667 (inactive) in [11] and -0.219 with XIP peptide (Xip251-270).
In the case of `CC(C)C(CO)N1C(=O)[C@@H]2[C@H]3C(=O)OCC=C[C@H]3OC23C=CCN(c2ccc(Cl)cc2)C(=O)[C@@H]13` (some centres undefined), the z-score in test [1] was -0.0883; in [2], 0.646 (inactive); in test [3], 0.679 (inactive); in test [5], -1.13 (inactive); in test [6], 1.48 (inactive); in test [7] it was 0.969 (inactive). In addition, the z-score in test [8] is 0.646 (inactive); in test [9], 1.08; in test [12], -0.485; in test [13] it was -3.03 (inactive); in [14] it was -0.438 (inactive); in [15], -0.468 (inactive). For the same molecule, the composite z-score in [4] was 1.13 (inactive); in [10], -0.21; in [11], 0.331 (inactive); in the test on XIP peptide (Xip251-270), -0.202.
Consider `CCCC=C(CCC)[C@@H](NC(=O)C(C)(C)C)c1ccc(C(=O)OC)cc1`, for which the z-score in test [1] was 1.35; in test [2], 1.3 (inactive); in test [3] it was -0.0387 (inactive); in [5], 0.122 (inactive); in test [6], 1.17 (inactive); in [7] it was -0.187 (inactive). In addition, the z-score was 0.0571 (inactive) in test [8]; -0.0244 in test [9]; -1.47 in test [12]; -0.168 (inactive) in test [13]; -0.75 (inactive) in test [14]; -0.977 (inactive) in [15]. Moreover, the composite z-score is 0.0907 (inactive) in test [4], -0.34 in [10], 0.158 (inactive) in [11] and -0.227 with XIP peptide (Xip251-270).
In the case of `CC(C)[Si]1(C(C)C)OCc2cc(-c3ccc(-c4ccc(Cl)c(Cl)c4)o3)nc(-c3ccccc3)c21`, the z-score in test [1] is 0.374; in [2], -0.981 (inactive); in test [3], 0.797 (inactive); in test [5], 0.374 (inactive); in test [6], -0.219 (inactive); in [7], -0.28 (inactive). Besides, the z-score in test [8] is -0.725 (inactive); in [9], 0.311; in [12], 0.138; in test [13] it was -2.02 (inactive); in test [14] it was -0.611 (inactive); in test [15], -0.577 (inactive). Moreover, the composite z-score was 0.107 (inactive) in test [4], -0.031 in test [10], -0.325 (inactive) in test [11] and 0.716 in the test on XIP peptide (Xip251-270).
`O=C(O)[C@@H]1C[C@@H]2C(=O)N3CCC[C@H]3C(=O)N2[C@@H]1c1ccc(O)cc1`: the z-score was -0.155 in test [1]; -1.8 (inactive) in test [2]; -0.695 (inactive) in test [3]; 1.03 (inactive) in [5]; -0.113 (inactive) in test [6]; 0.437 (inactive) in [7]. Besides, the z-score is -0.535 (inactive) in [8]; 0.16 in test [9]; -1.37 in test [12]; 1.66 (inactive) in test [13]; 0.959 (inactive) in test [14]; 1.08 (inactive) in test [15]. For the same molecule, the composite z-score was -1.7 (inactive) in [4], 0.0721 in [10], 0.543 (inactive) in test [11] and 0.906 in the test with XIP peptide (Xip251-270).
Take `CC(CO)N1C(=O)[C@]2(C)C3C(=O)OCCC/C=C\[C@H]3OC23C=CCN(c2ccc(Cl)cc2)C(=O)[C@@H]13` (some centres undefined): the z-score in test [1] is -0.342; in test [2], 0.317 (inactive); in [3], 0.28 (inactive); in test [5] it was -0.264 (inactive); in test [6], -0.354 (inactive); in [7], 0.351 (inactive). Besides, the z-score in test [8] was 0.779 (inactive); in test [9], 0.499; in test [12] it was 0.416; in test [13] it was -3.59 (inactive); in test [14], 0.0747 (inactive); in test [15] it was 0.651 (inactive). Moreover, the composite z-score was -0.924 (inactive) in test [4], 0.834 in test [10], -0.356 (inactive) in test [11] and 0.725 in the test with XIP peptide (Xip251-270).
In the case of `Oc1ccc2cc[n+](Cc3cc4c(cc3Br)OCO4)cc2c1`, the z-score in test [1] was -0.269; in test [2], -0.72 (inactive); in test [3] it was -0.526 (inactive); in test [5], -0.159 (inactive); in test [6] it was 1.31 (inactive); in test [7], 0.364 (inactive). The z-score in test [8] is 0.161 (inactive); in [9], -0.135; in test [12] it was 0.0298; in [13] it was -8.63 (active); in test [14], 0.12 (inactive); in [15], 0.225 (inactive). For the same molecule, the composite z-score in [4] was -0.625 (inactive); in test [10], -0.281; in test [11], 0.425 (inactive); with XIP peptide (Xip251-270), 0.135.
